Results on 60 compounds are retold here after the antibiotic and cytotoxicity screens of Wong et al. (2023).

The whole screen tested about 39,000 compounds, of which about 3,300 (8.5%) were called active. Shown is part of a subset that was picked to be rich in actives.

In this assay the test system is HepG2. Put plainly: cytotoxicity call (relative viability < 0.9). As to conditions: 10 µM.
Consider `CCCCC(=O)C1CCCC=C1C(=O)O` (stereo not given), for which the cytotoxicity call was “inactive”. Take `Cc1noc(C)c1S(=O)(=O)N(C)C[C@H]1Oc2c(NC(=O)C3CCCCC3)cccc2C(=O)N([C@H](C)CO)C[C@H]1C`: the cytotoxicity call was “inactive”. In the case of `CC(=O)NCC(=O)N1Cc2nccn2C[C@H](Cn2nc(C)nc2C)C1`, the cytotoxicity call is “inactive”. Consider `C[C@@H]1CN([C@H](C)CO)C(=O)c2c(c3ccccc3n2C)-c2ccccc2CO[C@@H]1CN(C)C(=O)NC1CCCCC1`, for which the cytotoxicity call was “inactive”. As to `Cc1ccc(S(=O)(=O)Nc2ccc3c(c2)C(=O)N([C@@H](C)CO)C[C@@H](C)[C@H](CN(C)Cc2ccc(C(F)(F)F)cc2)OCCCC[C@H](C)O3)cc1`, the cytotoxicity call was “active”.

Turning to `CO[C@H]1CN(C)C(=O)c2ccc(NS(C)(=O)=O)cc2OC[C@@H](C)N(C(=O)CN(C)C)C[C@H]1C`, the cytotoxicity call was “inactive”. The result for `CO[C@@H]1CN(C)C(=O)c2ccc(NC(=O)C3CC3)cc2OC[C@H](C)N(C(=O)C2CCOCC2)C[C@@H]1C` reads “inactive”; that for `Cc1cc(C(=O)c2cc3cc(Cl)ccc3o2)ccc1Cl`, “inactive”; that for `C[C@H]1O[C@@H](O[C@H]2CC[C@@]3(C)[C@@H](CC[C@@]4(C)[C@@H]3CC=C3[C@H]5C[C@](C)(C(=O)O)CC[C@]5(C(=O)O[C@H]5O[C@@H](CO)[C@@H](O)[C@@H](O)[C@@H]5O)CC[C@@]34C)[C@@]2(C)CO)[C@@H](O)[C@@H](O[C@H]2O[C@@H](CO)[C@@H](O)[C@@H](O)[C@@H]2O)[C@@H]1O`, “inactive”. In the case of `Cc1ccc(S(=O)(=O)N(C)C[C@@H]2Oc3cc(C#Cc4ccncc4)ccc3S(=O)(=O)N([C@H](C)CO)C[C@H]2C)cc1`, the cytotoxicity call is “active”. As to `COc1ccc(C#Cc2ccc3c(c2)[C@]2(C(=O)N3)[C@H](C(=O)N3CCN(c4ncccn4)CC3)[C@H]3C(=O)O[C@H](c4ccccc4)[C@H](c4ccccc4)N3[C@@H]2c2ccc(OCCO)cc2)cc1`, the cytotoxicity call was “inactive”. Take `COc1ccc(S(=O)(=O)Nc2ccc3c(c2)CC(=O)N([C@H](C)CO)C[C@@H](C)[C@H](CN(C)Cc2ccc(-c4ccccc4)cc2)O3)cc1`: the cytotoxicity call was “active”. Regarding `C[C@@H]1CN([C@H](C)CO)C(=O)Cc2cc(NC(=O)C3CCCCC3)ccc2O[C@H]1CN(C)S(=O)(=O)c1cn(C)cn1`, the cytotoxicity call was “inactive”. For the compound `O=c1cc(-c2ccccc2)oc2c(O)c(O)ccc12`, the cytotoxicity call was “active”. Regarding `C[C@@H]1CCCCO[C@@H](CN(C)S(=O)(=O)c2ccc(Cl)cc2)[C@H](C)CN([C@@H](C)CO)C(=O)c2cc(NC(=O)c3ccncc3)ccc2O1`, the cytotoxicity call was “inactive”. `C[C@@H]1CN([C@@H](C)CO)C(=O)c2c(c3ccccc3n2C)-c2ccccc2CO[C@@H]1CN(C)Cc1ccc(-c2ccccc2)cc1`: the cytotoxicity call is “inactive”. In the case of `C[C@@H]1CN([C@H](C)CO)C(=O)c2cc(NS(=O)(=O)c3ccc(Cl)cc3)ccc2O[C@@H](C)CCCCO[C@@H]1CN(C)S(=O)(=O)c1ccc(Cl)cc1`, the cytotoxicity call was “inactive”. On to `COc1ccc(CN(C)C[C@H]2OCCCC[C@@H](C)Oc3ccc(NS(=O)(=O)c4c(C)noc4C)cc3C(=O)N([C@H](C)CO)C[C@H]2C)cc1`, for which the cytotoxicity call was “inactive”. Turning to `C[C@@H]1CN([C@@H](C)CO)C(=O)c2cc(NS(=O)(=O)c3cn(C)cn3)ccc2O[C@@H](C)CCCCO[C@H]1CN(C)C(=O)CCCN(C)C`, the cytotoxicity call was “inactive”. With `C[C@@H]1CN([C@@H](C)CO)C(=O)Cc2cc(NC(=O)C3CCCCC3)ccc2O[C@H]1CN(C)Cc1ccc(Cl)c(Cl)c1`, the cytotoxicity call was “inactive”. On to `CN1C(=O)c2cc(NC(=O)c3ccc(F)cc3)ccc2OC[C@@H]2O[C@H](CC(=O)N3CCOCC3)CC[C@@H]21`, for which the cytotoxicity call was “inactive”. As for `C[C@H]1CN([C@@H](C)CO)C(=O)CCCn2nncc2CO[C@@H]1CN(C)C(=O)c1cc(-c2ccccc2)on1`, the cytotoxicity call is “inactive”. For `C[C@@H]1CCCCO[C@H](CN(C)S(=O)(=O)c2ccc(F)cc2)[C@@H](C)CN([C@H](C)CO)C(=O)c2cc(NC(=O)Cc3ccccc3)ccc2O1` the value was “active”. As for `Cc1ccc(S(=O)(=O)N(C)C[C@@H]2Oc3ccc(NC(=O)NC(C)C)cc3C(=O)N([C@H](C)CO)C[C@@H]2C)cc1`, the cytotoxicity call is “inactive”.

With `C[C@@H]1CN([C@H](C)CO)S(=O)(=O)c2ccc(-c3cncnc3)cc2O[C@@H]1CN(C)C(=O)c1cccc(F)c1`, the cytotoxicity call was “inactive”.

With `CC(C)NC(=O)N(C)C[C@@H]1Oc2ccc(NC(=O)Cn3cnnn3)cc2C(=O)N([C@H](C)CO)C[C@H]1C`, the cytotoxicity call is “inactive”. For `C[C@@H]1CN([C@@H](C)CO)C(=O)c2cccc(NC(=O)Nc3cccc4ccccc34)c2O[C@H]1CN(C)C(=O)Nc1ccc(C(F)(F)F)cc1` the value was “active”; for `COc1ccc(NC(=O)Nc2ccc3c(c2)C(=O)N([C@H](C)CO)C[C@H](C)[C@@H](CN(C)Cc2ccc(C(=O)O)cc2)OCCCC[C@H](C)O3)cc1`, “inactive”. As to `COc1cccc(NC(=O)N(C)C[C@@H]2Oc3cc(C#Cc4ccncc4)ccc3S(=O)(=O)N([C@@H](C)CO)C[C@@H]2C)c1`, the cytotoxicity call is “active”. The result for `C[C@@H](NC(=O)[C@@H]1CCCC[C@H]1C(=O)O)c1ccccc1.C[C@@H](NC(=O)[C@H]1CCCC[C@H]1C(=O)O)c1ccccc1` reads “inactive”; that for `C[C@@H]1CN([C@H](C)CO)C(=O)c2cc(NS(=O)(=O)c3ccc(F)cc3)ccc2O[C@@H](C)CCCCO[C@H]1CN(C)Cc1ccc(C(F)(F)F)cc1`, “inactive”; that for `C[C@@H]1CN([C@@H](C)CO)C(=O)c2cccc(NC(=O)Nc3ccc4c(c3)OCO4)c2O[C@@H]1CN(C)Cc1ccc(Oc2ccccc2)cc1`, “inactive”. Take `CC(C)(C)c1ccc(C(=O)Nc2cccc(C(F)(F)F)c2)cc1`: the cytotoxicity call was “inactive”. Regarding `C[C@@H]1CN([C@H](C)CO)C(=O)c2cc(NC(=O)Cn3cnnn3)ccc2O[C@H]1CN(C)S(=O)(=O)c1cn(C)cn1`, the cytotoxicity call was “inactive”. Consider `COc1ccc([C@@H]2CC=CC[C@@H](C)Oc3ccccc3C(=O)N(C)[C@H](Cc3ccccc3)C(=O)N2)c(OC)c1`, for which the cytotoxicity call was “inactive”. For `CC(C)(C)[S@](=O)N1Cc2cc(C(=O)NCc3ccncc3)nc(-c3cccc(-c4ccc(C#N)cc4)c3)c2[C@@H]1CCO`, the cytotoxicity call is “inactive”.

Consider `CC(C)NC(=O)Nc1ccc2c(c1)C(=O)N([C@H](C)CO)C[C@H](C)[C@@H](CN(C)Cc1ccccc1)OCCCC[C@H](C)O2`, for which the cytotoxicity call was “inactive”.

For the compound `C[C@@H]1CN([C@@H](C)CO)C(=O)c2c(c3ccccc3n2C)-c2ccccc2CO[C@@H]1CN(C)C(=O)Nc1ccccc1`, the cytotoxicity call is “inactive”. In the case of `CO[C@H]1CN(C)C(=O)c2ccc(NC(=O)c3ccccc3)cc2OC[C@H](C)N(C(=O)CN(C)C)C[C@@H]1C`, the cytotoxicity call was “inactive”.

Consider `CN1CCCC1CCOC(C)(c1ccccc1)c1ccc(Cl)cc1.O=C(O)C=CC(=O)O` (stereo not given), for which the cytotoxicity call is “active”. On to `COc1ccc2c3c([nH]c2c1)[C@@H](CO)N(C[C@]13CN(C1)S(=O)(=O)c1cn(cn1)C)C(=O)Nc1ccc(cc1)F`, for which the cytotoxicity call is “inactive”. Consider `O=C(Nc1ccc(C(F)(F)F)cc1)Nc1ccc2c(c1)[C@H]1C[C@@H](CC(=O)N3CCc4ccccc4C3)O[C@@H](CO)[C@H]1O2`, for which the cytotoxicity call was “inactive”. For `COc1ccc(S(=O)(=O)Nc2cccc3c2O[C@H](CN(C)CC2CC2)[C@@H](C)CN([C@H](C)CO)C3=O)cc1`, the cytotoxicity call was “inactive”. The result for `C[C@@H]1CN([C@@H](C)CO)C(=O)c2cccc(NS(=O)(=O)c3ccc(F)cc3)c2O[C@@H]1CN(C)C(=O)Nc1ccc(C(F)(F)F)cc1` reads “active”. `Cc1ccc(S(=O)(=O)Nc2ccc3c(c2)C(=O)N([C@H](C)CO)C[C@@H](C)[C@H](CN(C)C(=O)Nc2ccc(F)cc2)OCCCC[C@H](C)O3)cc1`: the cytotoxicity call was “active”. For `C[C@@H]1CN([C@@H](C)CO)C(=O)c2cccc(NS(=O)(=O)c3cn(C)cn3)c2O[C@H]1CN(C)CC1CC1`, the cytotoxicity call was “inactive”. With `CCN(CC)CCOc1ccc(Nc2ncc3cc(-c4c(Cl)cccc4Cl)c(=O)n(C)c3n2)cc1`, the cytotoxicity call is “active”. The result for `CNc1[nH]cnc(=S)c1N` reads “inactive”; that for `C[C@@H]1CN([C@@H](C)CO)C(=O)c2cccc(NC(=O)c3cnccn3)c2O[C@H]1CN(C)Cc1ccc(C(=O)O)cc1`, “inactive”. For `C[C@H]1CN([C@@H](C)CO)C(=O)c2cccc(NC(=O)C3CC3)c2O[C@H]1CN(C)Cc1ccc2c(c1)OCO2` the value was “inactive”; for `CN1CCN(C(=O)C[C@@H]2CC[C@H]3[C@@H](COC[C@H](O)CN3CC3CCCC3)O2)CC1`, “inactive”.

For `C[C@H](CO)N1C[C@H](C)[C@@H](CN(C)Cc2ccc(Oc3ccccc3)cc2)Oc2ccc(NC(=O)C3CCCCC3)cc2CC1=O`, the cytotoxicity call is “inactive”. For `C[C@H]1CN([C@@H](C)CO)C(=O)c2cc(C#Cc3cccnc3)cnc2O[C@H]1CN(C)S(=O)(=O)c1ccccc1F` the value was “inactive”.

As for `Cn1cc(C[C@@H](N)C(=O)O)c2ccccc21`, the cytotoxicity call was “inactive”. Take `Cc1noc(C)c1S(=O)(=O)Nc1ccc2c(c1)CC(=O)N([C@@H](C)CO)C[C@H](C)[C@H](CN(C)Cc1ccncc1)O2`: the cytotoxicity call was “inactive”. `CCNc1nc(NCC)nc(C(=O)OCCO)n1`: the cytotoxicity call was “active”. In the case of `CON=C(C(=O)NC1C(=O)N2C(C(=O)[O-])=C(COC(N)=O)CSC12)c1ccco1.[Na+]` (stereo not given), the cytotoxicity call was “inactive”.

For the compound `C[C@@H]1CCCCO[C@@H](CN(C)S(=O)(=O)c2ccc(F)cc2)[C@@H](C)CN([C@@H](C)CO)C(=O)c2cc(NC(=O)Cc3ccccc3)ccc2O1`, the cytotoxicity call is “active”.

Turning to `C[C@H]1CN([C@@H](C)CO)C(=O)Cc2cc(NC(=O)Nc3ccc(F)cc3)ccc2O[C@H]1CN(C)Cc1ccc(Oc2ccccc2)cc1`, the cytotoxicity call was “active”.

Regarding `O=C(C[C@H]1CC[C@@H]2[C@H](COC[C@H](O)CN2CC2CCOCC2)O1)N1CCOCC1`, the cytotoxicity call was “inactive”.
